Data reported in PubChem BioAssay AID652017 (The Scripps Research Institute Molecular Screening Center, 2013).
The campaign covered roughly 370,000 compounds. About 3,800 (1%) were called active. For the sample, actives were picked, then their nearest neighbours and some compounds at random. A number with no mark means an inactive call. Rule as the data show it: active = activation above about 7.8%; inactive = the rest.

Experiment: SMARCA2 (BRM) function activators, primary screen, cell-based, luminescence, high throughput (AID 652017);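 also: 0% = vehicle wells and 100% = reference activator wells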
Conditions: MG213 cells, MMTV-luciferase reporter, dexamethasone, overnight; at 9.1 µM; hits give high values

In the case of `Cc1ccccc1C#CC1=CC(=O)CC(C)(C)C1`, the activation was 9.9% (active).
For `Cc1c(C(=O)NCCCc2ccccc2)cccc1[N+](=O)[O-]`, the activation was 8.08% (active).
In the case of `Cc1ccnc(NC(=O)C2CCN(S(=O)(=O)c3c(C)c(C)cc(C)c3C)CC2)c1`, the activation was 9.5% (active).
For `COc1ccc(/C(N)=N/OC(=O)Oc2ccccc2)cc1`, the activation was 8.42% (active).
For `Cc1cc(O)c(NC(=O)c2ccc(C)c([N+](=O)[O-])c2)cc1C`, the activation was 9.28% (active).
For `Cc1ccc(-c2c(C)n([O-])c3c([n+]2=O)CCC3)cc1`, the activation was 14.5% (active).
With `CCCCCCOC(=O)NCC(O)c1ccccc1` (stereo unspecified) the activation was 11.2% (active).
For `Cn1cccc1/C=N/NC(=O)c1ccc(OC(F)(F)C(F)F)cc1`, the activation was 8.72% (active).
In the case of `Cc1cc(C)c2nc(NC(=O)C3CCCO3)sc2c1` (stereo unspecified), the activation was 7.96% (active).
In the case of `CCCCc1ccc(NC(=S)N2CCCC(CO)C2)cc1` (stereo unspecified), the activation was 15% (active).
With `CCc1c(C)c2ccc(OC3CCCCC3=O)cc2oc1=O` (stereo unspecified) the activation was 13.8% (active).
For `CCC1CCC/C1=N\NC(=O)c1ccc(Cl)cc1` (stereo unspecified), the activation was 10.3% (active).
In the case of `O=C(OCC(=O)c1cccs1)C1=COCCO1`, the activation was 8.48% (active).
With `CCCn1nc(C(=O)Nc2ccc3nc(C)sc3c2)c2ccccc2c1=O` the activation was 11.4% (active).
For `Cc1noc(C)c1S(=O)(=O)N(C)C[C@H]1Oc2c(NC(=O)Nc3ccc4c(c3)OCO4)cccc2C(=O)N([C@H](C)CO)C[C@@H]1C`, the activation was 8.33% (active).
In the case of `Cc1noc(C)c1/C=N/Nc1ccc2ccccc2n1`, the activation was 9.44% (active).
With `CN(C)CCNC(=O)c1ccc(Cl)c2cc3ccccc3nc12` the activation was 56.5% (active).
With `CC1(C)CC(=O)C=C(NCCCNC2CCCCC2)C1` the activation was 10.6% (active).

Point of comparison: `O=C(CSc1ncnc2c1nnn2Cc1ccc(F)cc1)NC1CCCC1`, activation -2.99%. Against it:
- Cc1ccc(C(=O)OC2=CC(=O)CC(C)(C)C2)cc1 — higher, 2.66%
- Cc1cc(O)ccc1NC1=CC(=O)CC(C)(C)C1 — higher, -2.49%
- COc1ccccc1N(CC(=O)Nc1ccc(C(F)(F)F)cc1)S(C)(=O)=O — higher, -1.17%
- C=CCN1C(=O)[C@@H](CC(=O)NCCCOCCCC)[C@]2(C(=O)OCC)CCCCC/C=C/12 — higher, -1.57%
- COc1ccc(-n2c(SCC(=O)NC3CCCC3)nnc2-c2ccncc2)cc1 — lower, -4.56%
- CSc1ncc(C(=O)NCCCc2ccccc2)c(C)n1 — higher, -0.15%
- O=C(O)c1ccccc1-c1ccccc1C(=O)NCCc1ccccc1 — higher, 1.35%
- O=S1(=O)c2c(cccc2N2CCSCC2)Oc2ccccc2CN1Cc1cn(Cc2ccc(F)cc2)nn1 — higher, -2.23%
- O=C(CCS(=O)(=O)c1ccccc1)Nc1ccc(Cl)c(Cl)c1 — higher, 1.57%
- COc1ccc(-n2c(SCC(=O)Nc3ccc4c(c3)OCCO4)nnc2-c2ccc(Cl)cc2)cc1 — higher, -0.28%
- Cc1ccc(Cl)cc1NC(=O)C1CCN(S(C)(=O)=O)CC1 — higher, -0.58%
- O=C(Nc1ccccn1)C1CCN(S(=O)(=O)c2ccc3c(c2)OCCO3)CC1 — higher, -2.23%
- COC(=O)[C@]12C[C@H](CC(=O)NCc3ccc(C)o3)C(=O)N(CCC3=CCCCC3)C1=C[C@H](C(C)(C)C)O[C@@H]2C — higher, 3.47%
- CCN(CC)C(=O)CC[C@@H]1CC[C@]2(CCCN(S(=O)(=O)C3CCCCC3)C2)O1 — lower, -3.43%
- N/C(=N\OC(=O)CCc1ccccc1)c1ccc(Cl)cc1 — higher, 5.53%
- CO/N=C/CC(=O)c1ccc(OC)cc1 — higher, 4.21%
- CN(CC(=O)Nc1cccc(F)c1)C(=O)C1CSC2(C)CCC(=O)N12 (stereo unspecified) — higher, -0.29%
- CN1[C@H](Cc2ccccc2)COc2cccc(N3CCSCC3)c2S1(=O)=O — higher, 0.97%
- CCN1CCC(=NNC(=O)c2ccc(C)c([N+](=O)[O-])c2)CC1 — higher, -0.87%
- CCCCNc1ccc(C(=O)Nc2cccc(C)n2)cc1[N+](=O)[O-] — higher, -1.63%
- COc1ccc(C(=O)N2CCN(c3ncccn3)CC2)cc1S(=O)(=O)N1CCOCC1 — higher, -2.62%
- Cc1cc(C(=O)NN=C/C=C/c2ccco2)n[nH]1 — lower, -4.94%
- Cc1ccc(NC(=O)Cc2cccc(F)c2)c(S(=O)(=O)N2CCOCC2)c1 — lower, -4.77%
- CCOc1ccc(-c2c(C)n([O-])c3c([n+]2=O)CCCC3)cc1 — higher, 0.92%
- Cc1ccc(-c2c[n+](=O)c3c(n2[O-])CCC3)cc1 — lower, -3.37%
- CCCc1cc(=O)oc2c(C)c(OC(C)C(=O)NCC(O)c3ccccc3)ccc12 (stereo unspecified) — higher, -0.91%
- CCCCOC(=O)Nc1nnc(CC(=O)NCc2ccccc2)s1 — higher, -0.38%
- CN(C)CCNC(=O)C(C(=O)c1ccccc1)n1ccccc1=O (stereo unspecified) — higher, 2.29%
- O=C(CSc1nc2ccccc2nc1N1CCCCC1)N1CCN(S(=O)(=O)c2cccc([N+](=O)[O-])c2)CC1 — higher, 5.57%
- O=C(NC1CCC1)c1ccc(C#Cc2cccc(F)c2)c[n+]1[O-] — higher, -2.93%
- Cn1nccc1/C=N\NC(=O)c1ccc(Cl)cc1 — higher, -0.88%
- O=C(Nc1ccc(OC(F)(F)F)cc1)c1ccc2c(c1)no[n+]2[O-] — lower, -7.81%
- O=C(COc1cc(Cl)c(Cl)cc1Cl)NC(=O)NC1CCCC1 — higher, -2.73%
- CC(C)CSc1nnc(-c2cccnc2)n1Cc1ccccc1 — lower, -4.95%
- Cc1ccc(CN2CCCCC(NC(=O)C3CCCCC3)C2=O)cc1 (stereo unspecified) — higher, -2.16%
- Cc1ccc(C)c(C(C)NC(=O)C2CCCO2)c1 (stereo unspecified) — higher, -1.74%
- Cc1cc(C)c2nc(N3CCC(C(=O)NCCN4CCOCC4)CC3)sc2c1 — higher, -1.84%
- CCOC(=O)[C@]12CCCC3=C1N(CCC3)C(=O)[C@@H](CC(=O)N1CCSCC1)C2 — higher, -1.03%
- CCOc1ccc(-n2c(SCC(=O)Nc3cc(C)c(NC(=O)c4ccccc4)cc3OC)nnc2-c2cccc(Cl)c2)cc1 — lower, -5.83%
- CN(C)S(=O)(=O)c1cccc(C(=O)N/N=C\c2ccco2)c1 — higher, -2.36%
- CCC(C)c1ccc(NC(=S)N2CCCC2)cc1 (stereo unspecified) — higher, -0.97%
- COc1cc(NC(=S)N2CCCC(C)C2)cc(OC)c1OC (stereo unspecified) — higher, 3.14%
- N#CCC[C@H]1CC[C@]2(CCCN(Cc3ccc(Cl)cc3)C2)O1 — lower, -3.04%
- COc1ccccc1C(=O)CSc1nnc(-c2ccccn2)n1-c1ccccc1 — higher, 5.55%
- O=S1(=O)c2ccc(N3CCN(Cc4ccccc4F)CC3)cc2Oc2ccccc2CN1Cc1cn(Cc2ccc(Cl)cc2)nn1 — higher, 4.05%
- Cc1cccc(NC(=O)C[C@H]2CC[C@H]3[C@@H](COc4ccc(NC(=O)Nc5ccccc5)cc4C(=O)N3C)O2)c1 — higher, 2.72%
- Cc1cc(=O)[nH]c(SCC(=O)Nc2ccc(Cl)cc2C)n1 — higher, -2.94%
- COC(=O)Cc1c(C)c2ccc(OCC(=O)NCc3ccc4c(c3)OCO4)cc2oc1=O — higher, 2.31%
- O=C(COc1ccc2c3c(c(=O)oc2c1)CCC3)NC1CCCCC1 — higher, -1.03%
- Cc1ccccc1NC(=O)Cn1nnc(-c2ccccc2F)n1 — higher, 1.3%
- c1ccc(Cc2nn3c(Cn4cnc5ccccc54)nnc3s2)cc1 — lower, -3.67%
- CN1CCC(=NNC(=O)c2ccc(N(Cc3ccc(Cl)cc3)S(C)(=O)=O)cc2)CC1 — higher, -1.44%
- CC(NC(=O)c1ccc(Cl)cc1)C(=O)N1CCCCC1 (stereo unspecified) — higher, 0.9%
- O=C(OCC(=O)c1cccs1)c1ccc([N+](=O)[O-])o1 — higher, -0.97%
- CCC(C)(C)c1ccc(Oc2ccc(NC(=O)COC(=O)C3=COCCO3)cc2)cc1 — lower, -10.1%
- O=C1Nc2ccccc2-n2nnnc2C1N1CCN(c2cccc(C(F)(F)F)n2)CC1 (stereo unspecified) — higher, 3.09%
- CCCCn1nc(C(=O)Nc2cccc(C(=O)NC3CC3)c2)c2ccccc2c1=O — higher, 1.35%
- CCCn1nc(C(=O)NNC(=O)CSCC(=O)Nc2cc(C)on2)c2ccccc2c1=O — higher, -2.41%
- CCOC(=O)[C@@]12CN(C(=O)OC(C)(C)C)CC=C1N(Cc1ccc(OC)cc1)C(=O)[C@H]2CC(=O)NCc1ccc(OC)c(OC)c1 — higher, -2.13%
- COC(=O)[C@H](CC(C)C)NS(=O)(=O)c1c(F)cccc1F — lower, -3.1%
- C=CCN(C(=O)[C@@H](CCCC)[C@@H](O)c1ccc(Cl)cc1)c1ccccc1 — lower, -3.35%
- COc1ccccc1CCNC(=O)C1CCN(c2nc(C)cc(C)n2)CC1 — higher, -2.87%
- CCOC(=O)[C@]12CCCC=C1N(CCCOC)C(=O)[C@@H]2CC(=O)N1CCOCC1 — higher, -2.55%
- Cc1noc(C)c1NC(=O)Nc1cccc2c1O[C@H](CN(C)S(=O)(=O)c1c(C)noc1C)[C@@H](C)CN([C@H](C)CO)C2=O — higher, 2.13%
- COc1ccc(S(=O)(=O)N(C)C[C@H]2Oc3c(NC(=O)Nc4ccc5c(c4)OCO5)cccc3C(=O)N([C@H](C)CO)C[C@@H]2C)cc1 — higher, -0.71%
- COc1ccc(Cn2cc(COC(=O)N(C)Cc3ccccc3)nn2)cc1 — higher, 0.64%
- Clc1ccc(Nc2ccc3ccccc3n2)cc1 — higher, 5.05%
- O=C(c1c[nH]c2ccccc12)N1CCC(Oc2cccnc2)CC1 — higher, 3.83%
- COCCNC(=O)c1ccccc1-c1nc(-c2ccccc2Cl)no1 — higher, 3.36%
- Cc1cc(C)n(C(=O)CCNC(=O)c2ccccc2Cl)n1 — higher, 0.01%
- CC1(C)CC(=O)C=C(NCCN2CCNCC2)C1 — higher, -1.09%
- CC1(C)CC(=O)C=C(NCCCN2CCCC2=O)C1 — higher, 0.48%
